The sample as a whole holds a higher share of the strongest signals than the screen did.

Common to all, as to assay: glycan array binding signal (z-score within array); higher = stronger binding
What all share (conditions): glycan notation: IUPAC condensed, linker removed

Experiment [1] addresses Neu5Ac(a2-3)Gal(b1-3)[Neu5Ac(a2-6)]GalNAc. The procedure, abridged: (§1)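 Columns mapping to the same glycan were averaged after glycan names were converted to IUPAC-condensed notation. The data come from 3228 arrays in the Consortium for Functional Glycomics database, limited to those with an available protein sequence. Binding is reported as a within-array Z-score averaged across arrays of one protein sequence and across linkers.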

Experiment [2] addresses Neu5Ac(a2-3)Gal(b1-4)GlcNAc(b1-2)Man(a1-3)[Neu5Ac(a2-3)Gal(b1-4)GlcNAc(b1-2)Man(a1-6)]Man(b1-4)GlcNAc(b1-4)GlcNAc. In short, it runs like this: as §1
Experiment [3] addresses Neu5Ac(a2-3)Gal(b1-4)GlcNAc(b1-3)Gal. The procedure, abridged: as §1
Experiment [4] concerns the target Neu5Ac(a2-3)Gal(b1-4)[Fuc(a1-3)]GlcNAc. In short, it runs like this:
as §1

Experiment [5] deals with Neu5Ac(a2-3)Gal(b1-4)[Fuc(a1-3)]GlcNAc(b1-3)Gal(b1-4)[Fuc(a1-3)]GlcNAc(b1-3)Gal(b1-4)[Fuc(a1-3)]GlcNAc. The procedure, abridged:
as §1

Experiment [6] deals with Neu5Ac(a2-6)Gal(b1-4)GlcNAc(b1-2)Man(a1-3)[GlcNAc(b1-2)Man(a1-6)]Man(b1-4)GlcNAc(b1-4)GlcNAc. The procedure, abridged:
as §1

The target of experiment [7] is Neu5Ac(a2-6)Gal(b1-4)GlcNAc(b1-2)Man(a1-3)[Neu5Ac(a2-3)Gal(b1-4)GlcNAc(b1-2)Man(a1-6)]Man(b1-4)GlcNAc(b1-4)GlcNAc. The procedure, abridged: as §1
The target in experiment [8] is Neu5Ac(a2-6)Gal(b1-4)GlcNAc(b1-2)Man(a1-6)[GlcNAc(b1-2)Man(a1-3)]Man(b1-4)GlcNAc(b1-4)GlcNAc. The procedure, abridged: as §1
The target in experiment [9] is Neu5Ac(a2-6)Gal(b1-4)GlcNAc(b1-2)[Neu5Ac(a2-6)Gal(b1-4)GlcNAc(b1-4)]Man(a1-3)[GlcNAc(b1-4)][Neu5Ac(a2-6)Gal(b1-4)GlcNAc(b1-2)[Neu5Ac(a2-6)Gal(b1-4)GlcNAc(b1-6)]Man(a1-6)]Man(b1-4)GlcNAc(b1-4)GlcNAc. In short, it runs like this:
as §1

In experiment [10] the target is Neu5Ac(a2-6)Gal(b1-4)GlcNAc(b1-2)[Neu5Ac(a2-6)Gal(b1-4)GlcNAc(b1-6)]Man(a1-6)[Neu5Ac(a2-6)Gal(b1-4)GlcNAc(b1-2)Man(a1-3)][GlcNAc(b1-4)]Man(b1-4)GlcNAc(b1-4)GlcNAc. In short, it runs like this: as §1
Experiment [11] has as its target Neu5Ac(a2-6)Gal(b1-4)GlcNAc(b1-3)Gal(b1-4)[Fuc(a1-3)]GlcNAc(b1-3)Gal(b1-4)[Fuc(a1-3)]GlcNAc. The procedure, abridged:
as §1

The target of experiment [12] is Neu5Ac(a2-6)Gal(b1-4)GlcNAc(b1-6)GalNAc. In short, it runs like this:
as §1

In experiment [13] the target is Neu5Ac(a2-6)Gal(b1-4)GlcNAc(b1-6)[Gal(b1-3)GlcNAc(b1-3)]Gal(b1-4)Glc. The procedure, abridged: as §1
Experiment [14] concerns the target Neu5Gc(a2-8)Neu5Ac(a2-3)Gal(b1-4)GlcNAc. In short, it runs like this:
as §1

B1: Endo180d1-D4 (Homo sapiens), Q9UBG0 (protein)
chain: MGPGRPAPAPWPRHLLRCVLLLGCLHLGRPGAPGDAALPEPNVFLIFSHGLQGCLEAQGGQVRVTPACNTSLPAQRWKWVSRNRLFNLGTMQCLGTGWPGTNTTASLGMYECDREALNLRWHCRTLGDQLSLLLGARTSNISKPGTLERGDQTRSGQWRIYGSEEDLCALPYHEVYTIQGNSHGKPCTIPFKYDNQWFHGCTSTGREDGHLWCATTQDYGKDERWGFCPIKSNDCETFWDKDQLTDSCYQFNFQSTLSWREAWASCEQQGADLLSITEIHEQTYINGLLTGYSSTLWIGLNDLDTSGGWQWSDNSPLKYLNWESDQPDNPSEENCGVIRTESSGGWQNRDCSIALPYVCKKKPNATAEPTPPDRWANVKVECEPSWQPFQGHCYRLQAEKRSWQESKKACLRGGGDLVSIHSMAELEFITKQIKQEVEELWIGLNDLKLQMNFEWSDGSLVSFTHWHPFEPNNFRDSLEDCVTIWGPEGRWNDSPCNQSLPSICKKAGQLSQGAAEEDHGCRKGWTWHSPSCYWLGEDQVTYSEARRLCTDHGSQLVTITNRFEQAFVSSLIYNWEGEYFWTALQDLNSTGSFFWLSGDEVMYTHWNRDQPGYSRGGCVALATGSAMGLWEVKNCTSFRARYICRQSLGTPVTPELPGPDPTPSLTGSCPQGWASDTKLRYCYKVFSSERLQDKKSWVQAQGACQELGAQLLSLASYEEEHFVANMLNKIFGESEPEIHEQHWFWIGLNRRDPRGGQSWRWSDGVGFSYHNFDRSRHDDDDIRGCAVLDLASLQWVAMQCDTQLDWICKIPRGTDVREPDDSPQGRREWLRFQEAEYKFFEHHSTWAQAQRICTWFQAELTSVHSQAELDFLSHNLQKFSRAQEQHWWIGLHTSESDGRFRWTDGSIINFISWAPGKPRPVGKDKKCVYMTASREDWGDQRCLTALPYICKRSNVTKETQPPDLPTTALGGCPSDWIQFLNKCFQVQGQEPQSRVKWSEAQFSCEQQEAQLVTITNPLEQAFITASLPNVTFDLWIGLHASQRDFQWVEQEPLMYANWAPGEPSGPSPAPSGNKPTSCAVVLHSPSAHFTGRWDDRSCTEETHGFICQKGTDPSLSPSPAALPPAPGTELSYLNGTFRLLQKPLRWHDALLLCESHNASLAYVPDPYTQAFLTQAARGLRTPLWIGLAGEEGSRRYSWVSEEPLNYVGWQDGEPQQPGGCTYVDVDGAWRTTSCDTKLQGAVCGVSSGPPPPRRISYHGSCPQGLADSAWIPFREHCYSFHMELLLGHKEARQRCQRAGGAVLSILDEMENVFVWEHLQSYEGQSRGAWLGMNFNPKGGTLVWQDNTAVNYSNWGPPGLGPSMLSHNSCYWIQSNSGLWRPGACTNITMGVVCKLPRAEQSSFSPSALPENPAALVVVLMAVLLLLALLTAALILYRRRQSIERGAFEGARYSRSSSSPTEATEKNILVSDMEMNEQQE
On to B1, for which the “glycan array binding signal (z-score)” value is -0.517 in [1]; -0.688 in experiment [2]; 0.249 in experiment [3]; -0.083 in experiment [4]; -0.132 in experiment [5]; 3.38 in [6]. For the same molecule, the “glycan array binding signal (z-score)” value was 0.363 in experiment [7]; -0.485 in [8]; -0.277 in [9]; 2.92 in [10]; 2.78 in experiment [11]; 0.474 in experiment [12]. In addition, the entries for the “glycan array binding signal (z-score)” value in [13] and in [14] were -0.046 and -0.032, respectively.

Source of the values: the supplement of paper PMC8728848.
